PubChem BioAssay (NCATS)
Several values for one entry are separate records, joined by “and”; a condition that tells them apart may be missing. Equal entries are not always repeated. Records with an inconclusive call do not appear. Activity calls are given as the source filed them. Unless noted, calls follow the shape of the dose curve; as a rule, active = well fitted curve in the direction sought with a large enough effect; inconclusive = small, poorly fitted or top-dose-only effect, or another doubt; inactive = no such curve, though single readings can be large; an effect the other way counts as inactive or inconclusive.

How the values were obtained:
[1] = qHTS to identify inhibitors of the type 1 interferon - major histocompatibility complex class I in skeletal muscle: primary screen against the NCATS Mechanism Interrogation Plate v5.0 (MIPE) Libary (AID 1347411); also: nearly all actives have a fitted effect of over 65% in size; also: potency is read from the fitted curve at half-maximal effect
Outline: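 Seed engineered human myoblasts (HLA-B HiBit) in medium without dexamethasone containing 4 ng/ml IFN-beta; after 1 hr add compound titrations (top 46 uM final). Incubate 24 hrs at 37 C, lyse 10 min with HiBiT reagent, read luminescence.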

[2] = target: Calcium and integrin-binding protein 1 (Homo sapiens) (UniProt Q99828); assay: Primary qHTS for Identification of Calcium Integrin Binding Protein 1 (CIB1) Competitor (AID 1508620);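 also: GST tagged CIB1 binding a fluorescein labelled alphaIIb integrin peptide tracer; top concentration of the series differs between compounds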
Sequence of Calcium and integrin-binding protein 1 (Homo sapiens) (Q99828 whole entry, looked up): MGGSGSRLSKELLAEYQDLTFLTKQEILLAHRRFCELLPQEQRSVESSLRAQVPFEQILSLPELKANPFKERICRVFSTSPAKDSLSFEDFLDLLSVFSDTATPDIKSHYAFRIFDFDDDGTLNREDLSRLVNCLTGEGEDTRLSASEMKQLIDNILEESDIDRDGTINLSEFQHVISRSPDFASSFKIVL
Outline: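 CIB1-GST (1 uM final) and compound incubated 15 min at room temperature before adding FITC-alphaIIb peptide tracer (100 nM final). Competition for binding read by fluorescence polarization (ex 480, em 540) after another 15 min at room temperature.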

[3] = Primary qHTS for small molecule stabilizers of the endoplasmic reticulum resident proteome: Secreted ER Calcium Modulated Protein (SERCaMP) assay (AID 1508630); also: potency is read from the fitted curve at half-maximal effect
Outline: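 The SH-SY5Y reporter protocol was run at 3 concentrations up to 38.3 uM (primary) or 11 concentrations (follow-up): 16 h compound, 100 nM thapsigargin for 4 h, then extracellular luciferase luminescence.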

[4] = target: Cytochrome P450 2D6 (Homo sapiens) (UniProt P10635); assay: Cytochrome P450 family 2 subfamily D member 6 (CYP2D6) small molecule antagonists: luciferase biochemical (cell-free) qHTS assay (AID 1645840; active = well fitted curve in the direction sought with a large enough effect in the repeat runs; an effect the other way counts as inactive or inconclusive; also: nearly all actives have a fitted effect of over 55% in size; also: potency is read from the fitted curve at half-maximal effect)
Sequence of Cytochrome P450 2D6 (Homo sapiens) (P10635 whole entry, looked up): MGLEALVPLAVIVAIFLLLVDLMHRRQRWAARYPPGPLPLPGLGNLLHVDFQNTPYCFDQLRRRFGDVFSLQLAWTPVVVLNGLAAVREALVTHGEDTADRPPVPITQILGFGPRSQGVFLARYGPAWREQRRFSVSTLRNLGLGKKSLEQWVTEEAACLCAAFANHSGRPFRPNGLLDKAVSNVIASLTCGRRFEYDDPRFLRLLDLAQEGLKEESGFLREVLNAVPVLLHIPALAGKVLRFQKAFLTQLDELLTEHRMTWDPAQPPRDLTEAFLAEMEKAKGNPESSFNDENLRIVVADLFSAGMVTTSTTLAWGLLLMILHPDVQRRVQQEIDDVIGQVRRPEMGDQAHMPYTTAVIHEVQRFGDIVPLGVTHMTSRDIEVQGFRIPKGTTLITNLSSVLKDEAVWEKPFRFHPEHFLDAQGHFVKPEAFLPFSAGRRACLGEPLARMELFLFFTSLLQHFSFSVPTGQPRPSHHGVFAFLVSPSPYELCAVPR
Outline: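 P450-Glo CYP2D6 system: proluciferin substrate converted by enzyme to luciferin, read by luminescence proportional to activity. Enzyme-substrate mix with compound 10 min at room temperature, then NADPH regeneration 1 h before detection reagent.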

[5] = target: Cytochrome P450 2C9 (Homo sapiens) (UniProt P11712); assay: Cytochrome P450 family 2 subfamily C member 9 (CYP2C9) small molecule antagonists: luciferase biochemical (cell-free) qHTS assay (AID 1645842; active = well fitted curve in the direction sought with a large enough effect in the repeat runs; an effect the other way counts as inactive or inconclusive; also: nearly all actives have a fitted effect of over 55% in size; also: potency is read from the fitted curve at half-maximal effect)
Sequence of Cytochrome P450 2C9 (Homo sapiens) (P11712 whole entry, looked up): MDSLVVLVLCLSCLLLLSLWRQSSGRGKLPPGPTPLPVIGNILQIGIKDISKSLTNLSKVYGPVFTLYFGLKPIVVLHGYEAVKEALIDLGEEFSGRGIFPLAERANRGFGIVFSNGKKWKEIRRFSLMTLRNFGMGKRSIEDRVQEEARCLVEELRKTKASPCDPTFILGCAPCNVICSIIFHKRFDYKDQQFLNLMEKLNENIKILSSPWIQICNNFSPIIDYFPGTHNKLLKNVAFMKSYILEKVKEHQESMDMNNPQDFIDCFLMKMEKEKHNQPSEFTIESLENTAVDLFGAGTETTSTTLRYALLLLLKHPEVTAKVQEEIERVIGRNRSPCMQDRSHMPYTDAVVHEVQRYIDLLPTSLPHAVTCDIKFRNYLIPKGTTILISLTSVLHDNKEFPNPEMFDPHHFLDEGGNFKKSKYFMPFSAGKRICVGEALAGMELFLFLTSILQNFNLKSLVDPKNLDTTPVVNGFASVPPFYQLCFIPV
Outline: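 P450-Glo CYP2C9 system: proluciferin substrate with enzyme in mix containing 0.4% BSA, 10 min at room temperature, then NADPH regeneration solution added and incubated 1 h at 37C. Detection reagent stopped reaction; luminescence read after 20 min as RLU.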

[6] = Primary qHTS for inhibitors of nuclear receptor binding SET domain protein 2 (NSD2) in an isogenic RCH-ACV NSD2 p.E1099K mutant (9B) (AID 1645876); also: nearly all actives have a fitted effect of over 70% in size; also: potency is read from the fitted curve at half-maximal effect
[7] = target: N-terminal Xaa-Pro-Lys N-methyltransferase 1 (Homo sapiens) (UniProt Q9BV86); assay: Confirmatory qHTS for Inhibitors of N-terminal methyltransferase 1 (NTMT1): MTaseGlo Assay (AID 1645874); also: potency is read from the fitted curve at half-maximal effect; nearly all actives have a fitted effect of over 65% in size
Sequence of N-terminal Xaa-Pro-Lys N-methyltransferase 1 (Homo sapiens) (Q9BV86 whole entry, looked up): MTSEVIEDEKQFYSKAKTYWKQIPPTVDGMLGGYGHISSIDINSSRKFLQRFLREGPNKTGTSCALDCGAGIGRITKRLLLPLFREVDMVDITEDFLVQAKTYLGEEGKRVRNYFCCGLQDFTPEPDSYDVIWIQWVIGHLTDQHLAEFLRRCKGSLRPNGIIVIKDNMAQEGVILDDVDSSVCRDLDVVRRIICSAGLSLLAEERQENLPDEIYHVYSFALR
Outline: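 MTase-Glo luminescence measured SAH formed by 125 nM NTMT1 from 100 uM SAM and 1 uM SPKRIA peptide over 30 min at room temperature, following 15 min compound preincubation. Percent inhibition against no-enzyme and DMSO controls gave 4-parameter Hill fits.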

[8] = target: Protein phosphatase 1D (Homo sapiens) (UniProt O15297); assay: RapidFire Mass Spectrometry qHTS Assay for Modulators of WT P53-Induced Phosphatase 1 (WIP1) (AID 1347424);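 also: amount of dephosphorylated VEPPL-S-QETFS peptide product formed by WIP1; series mostly up to about 63 µM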
Sequence of Protein phosphatase 1D (Homo sapiens) (O15297 whole entry, looked up): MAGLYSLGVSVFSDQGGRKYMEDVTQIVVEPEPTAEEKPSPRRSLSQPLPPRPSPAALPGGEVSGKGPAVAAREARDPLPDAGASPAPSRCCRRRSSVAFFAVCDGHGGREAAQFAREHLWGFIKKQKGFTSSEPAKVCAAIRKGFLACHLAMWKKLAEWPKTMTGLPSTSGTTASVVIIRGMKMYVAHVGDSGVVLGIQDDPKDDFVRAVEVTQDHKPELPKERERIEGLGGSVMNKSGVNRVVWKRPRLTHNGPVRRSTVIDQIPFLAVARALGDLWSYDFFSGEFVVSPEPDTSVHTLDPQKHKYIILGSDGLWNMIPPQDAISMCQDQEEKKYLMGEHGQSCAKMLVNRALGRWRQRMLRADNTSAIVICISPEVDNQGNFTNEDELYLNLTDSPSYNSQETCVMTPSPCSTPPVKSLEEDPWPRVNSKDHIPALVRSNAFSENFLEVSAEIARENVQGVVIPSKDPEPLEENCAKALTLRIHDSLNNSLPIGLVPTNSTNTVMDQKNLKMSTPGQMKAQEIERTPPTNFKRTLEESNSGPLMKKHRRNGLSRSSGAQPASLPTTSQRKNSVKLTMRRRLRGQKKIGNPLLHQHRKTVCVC
Outline: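 RapidFire mass spectrometry measured dephosphorylated peptide after 5 min room-temperature reaction of 2 uM VEPPL-pS-QETFS with 10 nM WIP1 (50 mM Tris-HCl pH 7.5, 30 mM MgCl2, 0.1 mM EGTA, BSA), following 1 hr compound preincubation; 1 uM isotope-labelled product standard.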

[9] = target: Protein phosphatase 1D (Homo sapiens) (UniProt O15297); assay: Rhodamine-PBP qHTS Assay for Modulators of WT P53-Induced Phosphatase 1 (WIP1) (AID 1347425)
Outline: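 The read-out is the change in Rhodamine-PBP fluorescence (f1 - f0, ex 525/em 598 nm) as Pi is released, read each minute for 11 min. Final reaction: 5 nM WIP1, 10 uM phosphopeptide VEPPL-pS-QETFS, 10 uM Rh-PBP, 50 mM Tris-HCl pH 7.5, 30 mM MgCl2. Compound was preincubated with enzyme for 1 hour at room temperature.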

[10] = Primary qHTS for inhibitors of La Crosse Virus (LACV) - induced cell death in SH-SY5Y cells (AID 1508616);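 also: top concentration of the series differs between compounds; higher means more rescue of cells from virus-induced death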
Outline: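 SH-SY5Y, 6000 cells/well; cpd via pin tool in DMSO; LACV 0.01 MOI; 6 d 37C 5% CO2; ATPLite, 5 min RT; luminescence normalized to ±virus DMSO controls.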

[11] = A High-Content qHTS Against Drug Library for the Identification of Small Molecules that Inhibit DYT1 Early Onset Primary Dystonia-Associated Cell Pathology (AID 1645839; calls by dose curve; also: series mostly up to about 46 µM)
Outline: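 High-content imaging quantified EGFP-TorsinA mislocalization in HEK293-derived cells inducibly expressing DYT1 mutant torsinA, after 48 h exposure to compound given together with tetracycline induction. Cell count served as a toxicity channel alongside %pathology.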

Measured: Potency

CCS(=O)(=O)c1cccc(-c2cc(C(=O)NC3CCN(C)CC3)c(C)c3[nH]c4ncc(C)cc4c23)c1
inactive: [2] | [3] | [4]
active: [1] 1.86 µM | [5] 4.77 µM | [6] 113 nM and 166 nM

CCCNC(=O)Nc1ccc(Oc2ncnc3cc(OC)c(OC)cc23)cc1Cl
inactive: [1] | [2] | [3] | [4] | [5]

CC(C)c1nn(-c2c(Cl)cccc2Cl)c2nc(Cc3ccc(OCCO)cc3)[nH]c(=O)c12
inactive: [2] | [3] | [4]
active: [1] 0.0294 µM | [5] 5.35 µM | [6] 45.9 nM and 46.8 nM

CC(=O)OCC(=O)[C@@]1(O)[C@H](C)C[C@H]2[C@@H]3C=C(C)C4=Cc5c(cnn5-c5ccccc5)C[C@]4(C)[C@@H]3[C@@H](O)C[C@@]21C
inactive: [1] | [2] | [3]

OCCCNc1cc(-c2ccnc(Nc3cccc(Cl)c3)n2)ccn1
inactive: [2] | [3]
active: [1] 0.0415 µM | [4] 13.5 µM | [5] 10.7 µM | [7] 22.4 µM | [6] 29 nM and 52.5 nM

CC(C)c1noc(N2CCC(COc3ccc(-c4ccc(S(C)(=O)=O)cc4)nc3)CC2)n1
inactive: [1] | [2] | [3] | [4]

C=CC(=O)Nc1cc2c(Nc3ccc(F)c(Cl)c3)ncnc2cc1OCCCN1CCOCC1
active: [1] 11.7 µM | [6] 1.68 µM and 2.95 µM
inactive: [8] | [9] | [2] | [3] | [5]

CC(=O)c1c(C)c2cnc(Nc3ccc(N4CCNCC4)cn3)nc2n(C2CCCC2)c1=O
inactive: [2] | [4] | [5]
active: [1] 14.7 µM | [3] 5.95 µM | [6] 1.48 µM

CCc1cc2c(cc1N1CCC(N3CCOCC3)CC1)C(C)(C)c1[nH]c3cc(C#N)ccc3c1C2=O
inactive: [1] | [2] | [3]

CC(C)(C)c1cnc(CSc2cnc(NC(=O)C3CCNCC3)s2)o1
inactive: [2] | [3]
active: [1] 0.262 µM | [4] 25.1 µM | [5] 17.8 µM | [6] 0.209 µM

Nc1ccccc1NC(=O)c1ccc(CNc2nccc(-c3cccnc3)n2)cc1
inactive: [2] | [3]
active: [1] 7.39 µM | [4] 4.77 µM | [5] 5.35 µM | [6] 258 nM and 590 nM

Cc1ccc2nc(NC(=O)CSc3nc4c(c(=O)n3-c3ccccc3)SCC4)sc2c1
inactive: [1] | [2] | [3] | [4] | [5] | [6]

Cc1nc2ccc(CN(C)c3ccc(C(=O)N[C@@H](CCC(=O)O)C(=O)O)s3)cc2c(=O)[nH]1
active: [6] 53.1 nM and 33.2 nM
not listed: [7]
inactive: all other assays above

CNC(=O)c1nn(C)c2c1C(C)(C)Cc1cnc(Nc3ccc(N4CCN(C)CC4)cc3)nc1-2
active: [1] 5.23 µM | [5] 21.3 µM | [6] 515 nM and 662 nM
inactive: [2] | [3] | [4]

Cc1cc(Nc2cc(CN3CCOCC3)c3nc(C)c(Cc4ccc(Cl)cc4F)n3n2)n[nH]1
active: [1] 5.23 µM | [4] 23.9 µM | [5] 12 µM | [7] 20.5 µM | [6] 3.26 µM and 1.86 µM
inactive: [2] | [3]

CNC(=O)c1ccc(N2C(=S)N(c3cnc(C#N)c(C(F)(F)F)c3)C(=O)C23CCC3)cc1F
active: [5] 6.74 µM
inactive: [1] | [2] | [3] | [4] | [6]

CNC(=O)c1cc(Oc2ccc(NC(=O)Nc3cc(C(C)(C)C)nn3-c3ccc4ncccc4c3)c(F)c2)ccn1
active: [1] 8.29 µM | [5] 6.74 µM | [6] 3.65 µM and 4.17 µM
inactive: [2] | [3] | [4]

Nc1nc(Nc2ccc(S(N)(=O)=O)cc2)nn1C(=O)c1c(F)cccc1F
inactive: [2] | [3] | [4]
active: [1] 4.15 µM | [5] 0.12 µM | [6] 1.63 µM and 2.35 µM

Cc1cc(Nc2nc(N[C@@H](C)c3ccc(F)cc3)c(C#N)cc2F)n[nH]1
inactive: [2] | [3]
active: [1] 2.08 µM | [4] 26.8 µM | [5] 1.9 µM | [6] 578 nM and 934 nM

NCC(=O)Nc1ccc(-n2nc(C(F)(F)F)cc2-c2ccc3c(ccc4ccccc43)c2)cc1
inactive: [1] | [2] | [3]
active: [4] 15.1 µM | [5] 4.77 µM | [6] 1.15 µM and 1.48 µM
